# Data reported in PMC7862700, “An all-to-all approach to the identification of sequence-specific readers for epigenetic DNA modifications on cytosine”.
# Columns and labels:
# Experiment in all cases: DAPPL (digital affinity profiling via proximity ligation, sequencing); 10 mM Tris-HCl pH 7.5, 50 mM NaCl, 1 mM DTT, 4% glycerol, room temperature, 30 min; GST-TFs on glutathione beads, 16-mer random dsDNA library, 0.1% formaldehyde crosslink after washing; high values mean tight binding
# Conditions in all cases: protein: recombinant; tags: N-terminal GST; dsDNA, one strand shown
# [1] = target: T1, ERF (Homo sapiens, UniProt P50548 1-548)
# T1 sequence: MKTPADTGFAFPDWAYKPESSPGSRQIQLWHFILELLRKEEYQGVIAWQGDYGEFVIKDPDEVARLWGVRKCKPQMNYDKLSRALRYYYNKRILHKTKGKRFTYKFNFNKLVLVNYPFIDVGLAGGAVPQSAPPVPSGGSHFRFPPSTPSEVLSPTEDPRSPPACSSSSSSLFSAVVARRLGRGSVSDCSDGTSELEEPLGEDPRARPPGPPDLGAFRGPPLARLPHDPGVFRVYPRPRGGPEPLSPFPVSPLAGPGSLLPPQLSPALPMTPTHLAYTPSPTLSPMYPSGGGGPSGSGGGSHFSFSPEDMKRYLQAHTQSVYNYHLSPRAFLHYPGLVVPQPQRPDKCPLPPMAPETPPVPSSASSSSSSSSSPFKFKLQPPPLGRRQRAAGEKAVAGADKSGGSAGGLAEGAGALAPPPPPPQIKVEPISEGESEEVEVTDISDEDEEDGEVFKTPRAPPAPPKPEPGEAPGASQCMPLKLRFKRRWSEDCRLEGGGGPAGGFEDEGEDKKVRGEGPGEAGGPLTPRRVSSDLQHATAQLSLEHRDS
# How it was run: (§1)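 Pools of DNA-barcoded human transcription factors, expressed in yeast as GST fusions on glutathione beads and combined with a tag-only sample, were incubated with 200 nmole of a 16-mer random double-stranded DNA library. Incubation took 30 min at room temperature in Tris/NaCl/DTT/glycerol buffer and was followed by washing, 0.1% formaldehyde crosslinking, proximity ligation (BsaI/T4 ligase, 1 h, 37 °C), PCR amplification and sequencing on an Illumina NextSeq500. Binding signal is the ratio of a hexamer's read frequency for a factor to its frequency for the tag-only sample.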
# [2] = target: T2, ETV3L (Homo sapiens, UniProt Q6ZN32 1-361)
# T2 sequence: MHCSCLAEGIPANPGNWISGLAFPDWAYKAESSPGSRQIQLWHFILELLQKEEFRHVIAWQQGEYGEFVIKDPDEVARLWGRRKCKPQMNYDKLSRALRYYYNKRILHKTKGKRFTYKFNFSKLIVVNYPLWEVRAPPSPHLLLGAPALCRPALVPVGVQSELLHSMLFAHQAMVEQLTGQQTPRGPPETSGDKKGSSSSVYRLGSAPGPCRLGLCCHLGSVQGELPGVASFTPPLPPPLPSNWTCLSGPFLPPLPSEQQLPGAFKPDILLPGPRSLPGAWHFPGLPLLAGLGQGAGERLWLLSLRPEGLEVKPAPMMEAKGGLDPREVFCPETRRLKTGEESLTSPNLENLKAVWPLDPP
# How it was run: as §1
# [3] = target: T3, ETS2 (Homo sapiens, UniProt P15036 1-469)
# T3 sequence: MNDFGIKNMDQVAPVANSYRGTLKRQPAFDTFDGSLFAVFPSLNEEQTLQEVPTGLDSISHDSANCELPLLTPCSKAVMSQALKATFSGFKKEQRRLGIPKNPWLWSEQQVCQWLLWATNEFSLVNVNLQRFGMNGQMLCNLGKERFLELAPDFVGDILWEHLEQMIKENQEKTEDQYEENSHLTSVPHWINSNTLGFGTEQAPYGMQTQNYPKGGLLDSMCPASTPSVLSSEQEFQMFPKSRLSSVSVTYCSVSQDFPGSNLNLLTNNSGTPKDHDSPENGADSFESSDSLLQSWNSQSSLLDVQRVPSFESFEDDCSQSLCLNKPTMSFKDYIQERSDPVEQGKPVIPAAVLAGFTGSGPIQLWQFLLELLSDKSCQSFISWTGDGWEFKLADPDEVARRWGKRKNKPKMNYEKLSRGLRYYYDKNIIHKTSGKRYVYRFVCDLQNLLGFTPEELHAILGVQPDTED
# How it was run: as §1
# [4] = target: T4, SPDEF (Homo sapiens, UniProt O95238 1-335)
# T4 sequence: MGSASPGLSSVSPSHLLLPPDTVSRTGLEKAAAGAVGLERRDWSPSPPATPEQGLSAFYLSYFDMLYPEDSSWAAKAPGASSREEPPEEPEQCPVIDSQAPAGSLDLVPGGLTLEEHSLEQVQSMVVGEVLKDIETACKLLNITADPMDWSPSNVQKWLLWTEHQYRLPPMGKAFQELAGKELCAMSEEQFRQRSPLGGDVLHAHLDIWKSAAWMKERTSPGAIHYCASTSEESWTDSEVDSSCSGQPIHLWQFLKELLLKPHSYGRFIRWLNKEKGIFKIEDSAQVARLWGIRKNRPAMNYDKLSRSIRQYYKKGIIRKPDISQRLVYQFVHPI
# How it was run: as §1
# [5] = target: T5, ETV7 (Homo sapiens, UniProt Q9Y603 1-341)
# T5 sequence: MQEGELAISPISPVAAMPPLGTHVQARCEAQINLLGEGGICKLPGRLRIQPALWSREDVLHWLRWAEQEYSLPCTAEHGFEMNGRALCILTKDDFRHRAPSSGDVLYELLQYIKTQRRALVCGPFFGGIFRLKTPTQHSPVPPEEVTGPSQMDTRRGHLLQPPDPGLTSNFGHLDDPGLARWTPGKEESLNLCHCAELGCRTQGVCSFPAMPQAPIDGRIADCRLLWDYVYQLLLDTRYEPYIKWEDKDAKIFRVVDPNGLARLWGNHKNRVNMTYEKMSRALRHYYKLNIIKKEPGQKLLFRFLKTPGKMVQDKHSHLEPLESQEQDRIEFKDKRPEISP
# How it was run: as §1
# [6] = target: T6, ELF5 (Homo sapiens, UniProt Q9UKW6-2 1-255)
# T6 sequence: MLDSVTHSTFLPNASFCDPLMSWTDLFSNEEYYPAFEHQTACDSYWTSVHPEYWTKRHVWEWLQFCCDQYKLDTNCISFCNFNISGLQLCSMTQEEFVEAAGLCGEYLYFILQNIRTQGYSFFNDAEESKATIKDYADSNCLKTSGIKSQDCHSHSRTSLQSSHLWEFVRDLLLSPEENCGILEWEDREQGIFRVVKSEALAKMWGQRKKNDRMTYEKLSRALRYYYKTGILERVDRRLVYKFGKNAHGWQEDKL
# How it was run: as §1
# [7] = target: T7, ETV3 (Homo sapiens, UniProt P41162-2 1-143)
# T7 sequence: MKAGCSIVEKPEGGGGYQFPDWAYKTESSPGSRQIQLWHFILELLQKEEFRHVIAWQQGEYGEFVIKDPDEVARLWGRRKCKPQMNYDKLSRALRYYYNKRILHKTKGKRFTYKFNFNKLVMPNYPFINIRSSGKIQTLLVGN
# How it was run: as §1
# [8] = target: ETV6 (Homo sapiens, UniProt P41212 1-452)
# Sequence of ETV6 (P41212 whole entry): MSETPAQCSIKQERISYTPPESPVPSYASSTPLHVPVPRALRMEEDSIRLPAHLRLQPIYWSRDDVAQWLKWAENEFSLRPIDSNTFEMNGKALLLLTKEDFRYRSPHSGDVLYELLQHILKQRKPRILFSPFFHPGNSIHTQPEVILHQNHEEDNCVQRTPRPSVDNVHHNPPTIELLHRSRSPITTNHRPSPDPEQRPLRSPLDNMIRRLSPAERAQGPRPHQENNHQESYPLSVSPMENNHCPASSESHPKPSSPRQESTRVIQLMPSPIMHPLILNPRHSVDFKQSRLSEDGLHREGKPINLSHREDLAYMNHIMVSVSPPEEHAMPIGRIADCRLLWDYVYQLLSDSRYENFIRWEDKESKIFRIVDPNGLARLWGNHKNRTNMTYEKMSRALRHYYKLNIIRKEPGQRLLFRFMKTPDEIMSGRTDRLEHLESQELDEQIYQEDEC
# How it was run: as §1
Sequence,binding signal [1],binding signal [2],binding signal [3],binding signal [4],binding signal [5],binding signal [6],binding signal [7],binding signal [8]
GCTTCG,"1.56 fold enrichment (6-mer frequency, TF over GST control)","1.31 fold enrichment (6-mer frequency, TF over GST control)","1.32 fold enrichment (6-mer frequency, TF over GST control)","1.35 fold enrichment (6-mer frequency, TF over GST control)","1.44 fold enrichment (6-mer frequency, TF over GST control)","1.3 fold enrichment (6-mer frequency, TF over GST control)","1.37 fold enrichment (6-mer frequency, TF over GST control)","1.29 fold enrichment (6-mer frequency, TF over GST control)"
TTCCCG,"1.75 fold enrichment (6-mer frequency, TF over GST control)","1.9 fold enrichment (6-mer frequency, TF over GST control)","1.97 fold enrichment (6-mer frequency, TF over GST control)","2.05 fold enrichment (6-mer frequency, TF over GST control)","1.88 fold enrichment (6-mer frequency, TF over GST control)","2.91 fold enrichment (6-mer frequency, TF over GST control)","1.92 fold enrichment (6-mer frequency, TF over GST control)","2.15 fold enrichment (6-mer frequency, TF over GST control)"
ATGATG,"1.27 fold enrichment (6-mer frequency, TF over GST control)","1.41 fold enrichment (6-mer frequency, TF over GST control)","1.27 fold enrichment (6-mer frequency, TF over GST control)","1.22 fold enrichment (6-mer frequency, TF over GST control)","1.43 fold enrichment (6-mer frequency, TF over GST control)","1.25 fold enrichment (6-mer frequency, TF over GST control)","1.43 fold enrichment (6-mer frequency, TF over GST control)","1.38 fold enrichment (6-mer frequency, TF over GST control)"
AAAACT,"1.2 fold enrichment (6-mer frequency, TF over GST control)","1.19 fold enrichment (6-mer frequency, TF over GST control)","1.24 fold enrichment (6-mer frequency, TF over GST control)","1.09 fold enrichment (6-mer frequency, TF over GST control)","1.29 fold enrichment (6-mer frequency, TF over GST control)","1.27 fold enrichment (6-mer frequency, TF over GST control)","1.21 fold enrichment (6-mer frequency, TF over GST control)","1.19 fold enrichment (6-mer frequency, TF over GST control)"
TTAATA,"1.24 fold enrichment (6-mer frequency, TF over GST control)","1.28 fold enrichment (6-mer frequency, TF over GST control)","1.21 fold enrichment (6-mer frequency, TF over GST control)","1.14 fold enrichment (6-mer frequency, TF over GST control)","1.23 fold enrichment (6-mer frequency, TF over GST control)","1.12 fold enrichment (6-mer frequency, TF over GST control)","1.09 fold enrichment (6-mer frequency, TF over GST control)","1.15 fold enrichment (6-mer frequency, TF over GST control)"
ACTCTT,"1.31 fold enrichment (6-mer frequency, TF over GST control)","1.27 fold enrichment (6-mer frequency, TF over GST control)","1.15 fold enrichment (6-mer frequency, TF over GST control)","1.18 fold enrichment (6-mer frequency, TF over GST control)","1.29 fold enrichment (6-mer frequency, TF over GST control)","1.34 fold enrichment (6-mer frequency, TF over GST control)","1.25 fold enrichment (6-mer frequency, TF over GST control)","1.25 fold enrichment (6-mer frequency, TF over GST control)"
ACCCTT,"1.2 fold enrichment (6-mer frequency, TF over GST control)","1.21 fold enrichment (6-mer frequency, TF over GST control)","1.1 fold enrichment (6-mer frequency, TF over GST control)","1.2 fold enrichment (6-mer frequency, TF over GST control)","1.1 fold enrichment (6-mer frequency, TF over GST control)","1.19 fold enrichment (6-mer frequency, TF over GST control)","1.19 fold enrichment (6-mer frequency, TF over GST control)","1.15 fold enrichment (6-mer frequency, TF over GST control)"
TTAAGC,"1.21 fold enrichment (6-mer frequency, TF over GST control)","1.22 fold enrichment (6-mer frequency, TF over GST control)","1.13 fold enrichment (6-mer frequency, TF over GST control)","1.04 fold enrichment (6-mer frequency, TF over GST control)","1.13 fold enrichment (6-mer frequency, TF over GST control)","1.14 fold enrichment (6-mer frequency, TF over GST control)","1.22 fold enrichment (6-mer frequency, TF over GST control)","1.06 fold enrichment (6-mer frequency, TF over GST control)"
AATATC,"1.46 fold enrichment (6-mer frequency, TF over GST control)","1.48 fold enrichment (6-mer frequency, TF over GST control)","1.55 fold enrichment (6-mer frequency, TF over GST control)","1.78 fold enrichment (6-mer frequency, TF over GST control)","1.52 fold enrichment (6-mer frequency, TF over GST control)","1.82 fold enrichment (6-mer frequency, TF over GST control)","1.6 fold enrichment (6-mer frequency, TF over GST control)","1.57 fold enrichment (6-mer frequency, TF over GST control)"
